Hit rate of the full screen: of about 220,000 compounds, about 530 (0.24%) were called active. The entries come from a sample that favours actives as a whole. Potency and affinity values are given separately. Values without a mark were called inactive. No stated cut-off is given here; in the data, active means inhibition above about 13%; inconclusive means no clear call, values can overlap the other calls; inactive means below that.

The text below walks through data of PubChem BioAssay AID1376 (SRMLSC, 2008).

Bifunctional protein GlmU (Mycobacterium tuberculosis (strain ATCC 25618 / H37Rv)), sequence (P9WMN3 whole entry, looked up): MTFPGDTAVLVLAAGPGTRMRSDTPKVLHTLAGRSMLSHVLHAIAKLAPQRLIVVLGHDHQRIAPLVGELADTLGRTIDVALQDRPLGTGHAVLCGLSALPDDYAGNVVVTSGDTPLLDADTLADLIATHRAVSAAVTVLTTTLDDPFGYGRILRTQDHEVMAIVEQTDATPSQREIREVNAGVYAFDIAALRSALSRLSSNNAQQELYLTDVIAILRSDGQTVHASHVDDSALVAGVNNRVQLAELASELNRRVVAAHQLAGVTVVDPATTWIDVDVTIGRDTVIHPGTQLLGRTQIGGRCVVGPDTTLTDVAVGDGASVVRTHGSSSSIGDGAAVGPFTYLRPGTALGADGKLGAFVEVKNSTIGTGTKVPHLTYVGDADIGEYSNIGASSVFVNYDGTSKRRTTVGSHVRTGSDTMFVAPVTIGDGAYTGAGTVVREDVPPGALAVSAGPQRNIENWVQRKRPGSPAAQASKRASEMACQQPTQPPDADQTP

This assay has as its target Bifunctional protein GlmU (Mycobacterium tuberculosis (strain ATCC 25618 / H37Rv)) (UniProt P9WMN3). Kind of assay: inhibition of mycobacterial GlmU enzyme – biochemical, glucosamine-1-phosphate acetyltransferase (AID 1376).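 Further: 0% = complete reaction with vehicle and 100% = reaction without substrate.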 The conditions noted are these: M. tuberculosis GlmU acetyltransferase enzyme assay; active compounds read high;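 tested at 30 µM in the primary screen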.
As for `Cc1cc(N2CCC(C(=O)NC3CC3)CC2)nc(-c2ccccc2)n1`, the inhibition (in general, the change of the read-out against control, counted positive when it falls) was 1.37%. To `O=S1(=O)CCN(Cc2cccc(Cl)c2)CC1` belongs -7.45%. `CCOc1ccc(N2C(=O)CC(n3nc(C)cc3C)C2=O)cc1` (configuration not stated): the inhibition was 1.73%.

On to `O=C(O)C(Cc1cc(Cl)ccc1Cl)Sc1nc2ccccc2[nH]1` (configuration not stated), for which the inhibition was -6.33%. On to `COc1cccc(CN2CCN(S(=O)(=O)c3ccc(Br)cc3)CC2)c1`, for which the inhibition was -0.5%. As to `N#C/C(=C\c1ccco1)c1nc2ccccc2s1`, the inhibition is 7.35%. As to `CC1=NN(C(=O)CSCc2ccccc2)C(O)(c2ccc(Cl)cc2)C1` (configuration not stated), the inhibition is 0.2%. As to `O=c1c2ccccc2nc(N2CCCC2)n1-c1ccccc1`, the inhibition is 13.9% (active). `COc1ccc(CN(CC2CCC(C(=O)O)CC2)C(=S)Nc2ccc(C)c(Cl)c2)cc1` (configuration not stated): the inhibition is 5.02%. For `O=C(Nc1ccc(N2CCOCC2)cc1)Nc1ccc2nc(-c3ccco3)c(-c3ccco3)nc2c1`, the inhibition is -3.2%. Regarding `O=C(CCN1C(=O)c2ccccc2C1=O)NC(=S)Nc1ccccc1`, the inhibition is 2.69%.

Turning to `CCCCn1c(-c2csc(C(C)C)c2)n[nH]c1=S`, the inhibition is -1.43%. Regarding `O=C1CCCC(O)=C1N=Nc1ccc2c(c1)OCO2`, the inhibition was 1.81%. Consider `COc1cc(/C=C2\SC(c3ccc(C)cc3)=NC2=O)cc(OC)c1O`, for which the inhibition is 5.86%. As to `Clc1cccc(/C=N/Nc2nc(Cl)nc3ccccc23)c1`, the inhibition is -3.16%.

Consider `C/C(=N\NC(=O)c1cccc(C)c1)c1cccc(NC(=O)c2ccco2)c1`, for which the inhibition is 21.3% (active). For the compound `CCn1c(-c2csc(C(C)C)c2)n[nH]c1=S`, the inhibition was 14.3% (active). As to `Cc1nn(Cc2c(F)cccc2Cl)c(C)c1NC(=O)C1CC1`, the inhibition was 1.68%. For the compound `COc1cc(/C=C(\C#N)c2nc3ccc(C)cc3[nH]2)c([N+](=O)[O-])cc1OC`, the inhibition is 2.93%. On to `N#CC1=C(N)Oc2c(oc(CO)cc2=O)C1c1ccsc1` (configuration not stated), for which the inhibition is -2.69%. As for `Cc1ccc(C(C)C)cc1NC(=O)Nc1ccc([N+](=O)[O-])cc1`, the inhibition is -2.4%.

Regarding `COc1cccc(OCC(Cn2cnc3ccccc32)OC(C)=O)c1` (configuration not stated), the inhibition was -0.44%. To `CCn1c2ccccc2c2nc3cc(C(=O)O)ccc3nc21` belongs 1.61%. For the compound `CC(=O)c1ccc(NC(=S)NC(=O)c2c(Cl)c(C)nn2C)cc1`, the inhibition was 5.85%. To `COc1ccccc1CNC(=O)CCS(=O)(=O)c1ccc2c(c1)CCCN2C(C)=O` belongs 15.2% (active); to `CCOC(=O)C1CCN(c2nc(C)cc(C)c2C#N)CC1`, -1.41%.

Take `COc1ccc(OCc2n[nH]c(=S)o2)cc1`: the inhibition is 2.56%. For the compound `CCOC(=O)C1=C(C)NC(=O)NC1c1c(C)nn(-c2ccccc2)c1Cl` (configuration not stated), the inhibition was 15.1% (active).

As to `C=CCn1c(O)c(C=NCCN2CCOCC2)c(=O)[nH]c1=S`, the inhibition is -1.69%.

Consider `Cc1ccc(S(=O)(=O)N2CCN(c3ccccn3)CC2)cc1`, for which the inhibition is 3.12%.

For the compound `Cc1ccc(C)n1-c1ccc(C(=O)O)cc1`, the inhibition was 11.1%. On to `CCC1(C)Cc2c(C#N)c(N)n(-c3ccccc3)c(=O)c2CO1` (configuration not stated), for which the inhibition is 13.3% (active). Consider `O=c1cc(-c2ccccc2Cl)oc2cccc(O)c12`, for which the inhibition is 3.22%. For `Cc1ccc(C)c2[nH]c(=O)c(CN(Cc3ccc4c(c3)OCO4)Cc3nnnn3Cc3ccco3)cc12`, the inhibition was 2.41%. Turning to `O=S(=O)(c1ccc(OCC(O)CN2CCN(c3ccc(F)cc3)CC2)cc1)N1CCOCC1` (configuration not stated), the inhibition is 3.7%. Turning to `CCc1nnc(NC(=O)c2cccc(S(=O)(=O)N3CC(c4ccccc4)CC3=O)c2)s1` (configuration not stated), the inhibition is 5.84%. As for `Cc1ccc(NC(=O)C2c3ccccc3Oc3ccccc32)nc1`, the inhibition is -2.94%.

Consider `Nc1nc(=S)c2ncn(C3CCCC3)c2[nH]1`, for which the inhibition was 7.24%. Then `CCCn1c(SCc2ccon2)nc2ccccc2c1=O`, with 1.08%; and `O=C(OCC(=O)N1CCN(C(=O)c2ccco2)CC1)c1ccccc1C(=O)c1ccccc1`, with 0.58%; and `Cc1oc(C(C)(C)C)cc1C(=O)N1CCN(C(c2ccccc2)c2ccccc2)CC1`, with -0.86%.

In the case of `CC(=O)[C@@H]1[C@@H](C)N(Cc2ccccc2)C(=O)N[C@H]1c1cccc(C(F)(F)F)c1`, the inhibition was 3.76%. To `CCCCNC(=O)Oc1c(Br)cc2sc(=O)oc2c1Br` belongs 13.8% (active); to `COCc1cc(C)nc(SCC(=O)Nc2ccccc2C)c1C#N`, 2.63%; to `CC(C)CNC(=O)C1Nc2ccccc2C2C=CCC12` (configuration not stated), 0.47%. On to `C(=N/N1CCN(c2ccccc2)CC1)/c1ccncc1`, for which the inhibition was -0.53%.

As to `CC(C)C(OC(=O)c1ccco1)C(=O)NC1CCCCC1` (configuration not stated), the inhibition was 1.45%. For `COc1cc(/C=C2/CC/C(=C/c3ccc(O)c(OC)c3)C2=O)ccc1O`, the inhibition is -0.98%. Consider `O=C(O)c1ccccc1-c1ccccc1C(=O)Nc1cccc(Br)c1`, for which the inhibition was 0.35%.

Turning to `Nc1c(C(=O)Nc2nc3ccccc3s2)sc2nc(-c3cccs3)ccc12`, the inhibition is -1.14%. As for `Nc1c(C(=O)c2ccc(F)cc2)oc2ccccc12`, the inhibition was 1.74%. Regarding `COc1ccccc1NS(=O)(=O)c1cc(NC(=O)c2sccc2C)ccc1N1CCCC1`, the inhibition is 0.4%. Take `CCCCC(CC)C1OCC(CN2CCCCC2)O1` (configuration not stated): the inhibition was 7.5%. Regarding `COc1ccc(Cl)cc1NC(=O)NC(C)C`, the inhibition is -2.94%.

With `CCn1c(CSc2nc3ccccc3s2)nnc1SCC(N)=O`, the inhibition was 1.32%. With `CC1(C)CC(=O)C2=C(C1)NC(=O)CC2c1ccc(N(CCC#N)CCC#N)cc1` (configuration not stated), the inhibition was -4.28%. Consider `CCCCN(CC)CCNC(=O)CN(C)S(=O)(=O)c1ccc2c(c1)c(=O)n(C)c(=O)n2C`, for which the inhibition is 20.9% (active). As to `CC(c1ccccc1)N1CC(C(=O)N2CCN(c3ccccc3)CC2)CC1=O` (configuration not stated), the inhibition was -1.56%.

On to `CCNc1nc(N2CCCCC2)nc(-n2nnc(C(=O)OCC)c2C)n1`, for which the inhibition was 13.5% (active). For `CCC(C)C1NC(=S)N(C2CCCCC2)C1=O` (configuration not stated), the inhibition is 15.5% (active). Turning to `COc1ccc(NC(=O)N(Cc2cccs2)Cc2cc3cc4c(cc3[nH]c2=O)OCO4)cc1`, the inhibition was 1.28%. Then `COc1ccccc1NC(=O)c1cccc(S(=O)(=O)N2CCOCC2)c1`, with 0.03%. Consider `CSC1=NSC2=NC(=O)/C(=C/c3coc4ccccc4c3=O)C(=N)N12`, for which the inhibition is 8.95%. In the case of `O=C(CSc1nnc(Cc2cccs2)n1-c1ccccc1)NCc1ccc2c(c1)OCO2`, the inhibition is 5.29%. To `COC(C[C@H]1O[C@@H]1C(=O)[C@H](C)OCc1ccccc1)OC` belongs 5.93%; to `CC1CCN(CCc2nc3cc(NC(=O)Nc4ccccc4)ccc3n2C)CC1`, -2.61%. `CCN(CC)c1ccc(/C=C2/C(=O)NC(=O)N(Cc3ccco3)C2=O)cc1`: the inhibition was -0.51%.

As to `CCc1cccc(CC)c1NC(=O)COC(=O)c1ccccc1-c1nc2ccccc2s1`, the inhibition was -1.43%. Turning to `N#Cc1cccc(-n2nnnc2-c2ccc3c(c2)OCO3)c1`, the inhibition is 0.01%. In the case of `CCOc1ccccc1N1CSC2=C(C#N)C(c3c(OC)ccc4ccccc34)CC(=O)N2C1` (configuration not stated), the inhibition was 3.43%. Take `O=c1[nH]c(/C=C/c2cccnc2)c([N+](=O)[O-])c(=O)[nH]1`: the inhibition was -1.57%. Take `C/C(=N\NC(=O)c1nn(C)c(C)c1Br)c1cccc(NC(=O)c2ccc(F)cc2)c1`: the inhibition is -3.49%. To `Cc1ccc(SCc2cc(=O)[nH]c(N3CCN(C)CC3)n2)cc1` belongs 2.83%.

For `Oc1ccc(N=Nc2nccs2)c(O)c1`, the inhibition was 53.5% (active). As to `COc1cc(C(=O)O)ccc1Cl`, the inhibition is 1.44%. For `Nc1c(C(=O)O)ccc2c1C(=O)c1ccccc1C2=O`, the inhibition is 5.83%. With `O=C(c1coc(=O)c(Br)c1)N1CCCc2ccccc21`, the inhibition was -0.3%. In the case of `Cc1cc(N2CCN(S(=O)(=O)c3ccccc3)CC2)c2ccccc2n1`, the inhibition is -2.32%.

As for `O=C(CN1C(=O)S/C(=C\c2ccccc2)C1=O)NNC(=O)c1ccccc1O`, the inhibition is 6.78%. To `N#C/C(=C\c1ccc(Cl)c([N+](=O)[O-])c1)c1ccccn1` belongs -1.14%; to `CC1CCN(C(=O)CCCOc2ccc(Cl)cc2)CC1`, -3.73%. Regarding `Cn1c(=O)n(C)c2cc(NC(=O)c3ccccc3[N+](=O)[O-])c(Br)cc21`, the inhibition was -4.22%.

Consider `Nc1ccc(Nc2ccccc2)c(Cl)c1`, for which the inhibition was 3.28%. Consider `CC1CCN(C(c2nnnn2CCc2ccccc2)C(C)C)CC1` (configuration not stated), for which the inhibition was 2.28%. On to `CC(=O)N1CCC(Nc2ccc(C)cc2)CC1`, for which the inhibition is 14% (active).

For `COc1ccc(OC)c(NC(=O)NC2(C(F)(F)F)Oc3ccccc3O2)c1`, the inhibition is -3.98%. `COc1ccc(OC)c(NC(=O)COC(=O)c2ccc(S(=O)(=O)N3CCOCC3)cc2)c1`: the inhibition was 14.5% (active). Regarding `CC1=C(C(=O)Nc2ccccn2)C(c2ccc(Br)cc2)NC(=S)N1` (configuration not stated), the inhibition was 14.3% (active). As for `O=C(CN(Cc1ccccc1)S(=O)(=O)c1ccccc1)N/N=C/c1ccccc1C(=O)O`, the inhibition is 1.89%. Take `O=C(Cc1c[nH]c2ccccc12)Nc1nccs1`: the inhibition is 3.72%.

Take `O=C(O)C1Nc2c(O)cc(Cl)c([N+](=O)[O-])c2C2C=CCC12` (configuration not stated): the inhibition is 65% (active). Take `O=[N+]([O-])c1ccc(NCc2ccccc2)c2nonc12`: the inhibition is 0.67%. Then `Cc1nc(NC(N)=S)sc1C(=O)Nc1ccccc1`, with 14.8% (active); and `CCCCNC(=O)c1ccc(NC(C)=O)c(Cl)c1`, with -5.13%; and `Cc1cc(C=O)c(C)n1-c1cccc(C(=O)O)c1`, with 6.93%. Take `CC(Nc1nc(-c2ccc3c(c2)NC(=O)CO3)cs1)c1ccccc1` (configuration not stated): the inhibition is -7.09%. For `C/C=C(\C)CN1CCN(c2cc(C)ccc2C)CC1`, the inhibition is -5.99%.
